# According to the supplement of paper PMC10037445:
# “And” between values parts separate entries of the source, which are not always exact repeats. Equal entries are not always repeated. In all, about 2,900 compounds were measured (“NF-kB SEAP reporter activity, fold change vs agonist alone”: median about 0.99, highest 2% from about 2.6 on). Only a selection was taken, and the highest values are over-represented in it overall.
# Legend:
# RAW-Dual [1] = assay: NF-kB SEAP reporter activity, fold change vs agonist alone; higher = enhanced NF-kB activity
# Procedure, shortened: (§1)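 After 50 nL of library stock was delivered by pin tool to RAW-Dual macrophages (50,000 cells/well, DMEM, 384-well plates), a PRR agonist was added 1 h later and the plates were kept at 37 °C, 5% CO2. Twenty hours later, IRF was read from supernatant by QuantiLuc luminescence and NF-κB by QuantiBlue absorbance at 620 nm. Reporter activity is stated as fold change over agonist-alone wells. Wells with IncuCyte confluency under 70% of agonist controls in both mask sets were counted as cytotoxic.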
# RAW-Dual [2] = assay: NF-kB SEAP reporter activity, fold change vs agonist alone; cytotoxicity flag (confluency mask): not cytotoxic; higher = enhanced NF-kB activity
# Procedure, shortened: as §1
# RAW-Dual [3] = assay: NF-kB SEAP reporter activity, fold change vs agonist alone; cytotoxicity flag (confluency mask): cytotoxic (confluency <70% of control); higher = enhanced NF-kB activity
# Procedure, shortened: as §1
# [4] = library stock concentration (final ~1000-fold dilution): 10 mM, cytotoxicity flag (confluency mask): not cytotoxic, agonist: Imiquimod (TLR7) […]
# [5] = library stock concentration (final ~1000-fold dilution): 10 mM, cytotoxicity flag (confluency mask): not cytotoxic, agonist: MPLA (TLR4) […]
# [6] = agonist: ODN 1826 (TLR9) 0.5 ug/mL
# [7] = agonist: Pam2CSK4 (TLR2/6) 0.1 ug/mL
# [8] = agonist: Pam3CSK4 (TLR2/1) 0.1 ug/mL
smiles,measurement,setting,value
CC(C)N(CCCNC(=O)Nc1ccc(C(C)(C)C)cc1)CC1OC(n2ccc3c(N)ncnc32)C(O)C1O (stereo not given),NF-kB SEAP reporter activity,RAW-Dual [1]; [4],1.02
same,NF-kB SEAP reporter activity,RAW-Dual [1]; [5],0.984
CC(C)N(CCCNC(=O)Nc1ccc(C(C)(C)C)cc1)CC1OC(n2ccc3c(N)ncnc32)C(O)C1O (stereo not given) (library stock concentration (final ~1000-fold dilution): 10 mM),NF-kB SEAP reporter activity,RAW-Dual [2]; agonist: LPS (TLR4) 0.1 ug/mL,0.953
same,NF-kB SEAP reporter activity,RAW-Dual [2]; [6],1.05
same,NF-kB SEAP reporter activity,RAW-Dual [2]; [7],0.991
same,NF-kB SEAP reporter activity,RAW-Dual [2]; [8],1.14
C=C(C)C1CCC2(C(=O)O)CCC3(C)C(CCC4C5(C)CCC(O)C(C)(C)C5CCC43C)C12 (stereo not given) (library stock concentration (final ~1000-fold dilution): 10 mM),NF-kB SEAP reporter activity,RAW-Dual [2]; agonist: LPS (TLR4) 0.1 ug/mL,1.45
same,NF-kB SEAP reporter activity,RAW-Dual [2]; [6],0.913
same,NF-kB SEAP reporter activity,RAW-Dual [2]; [7],0.832
same,NF-kB SEAP reporter activity,RAW-Dual [2]; [8],1.14
C=C(C)C1CCC2(C(=O)O)CCC3(C)C(CCC4C5(C)CCC(O)C(C)(C)C5CCC43C)C12 (stereo not given),NF-kB SEAP reporter activity,RAW-Dual [1]; [4],1.04
same,NF-kB SEAP reporter activity,RAW-Dual [1]; [5],1.1
CN1CCc2cc(Nc3ncc(C4CC4)c(NCCCNC(=O)C4CCC4)n3)ccc2C1,NF-kB SEAP reporter activity,"RAW-Dual [1]; library stock concentration (final ~1000-fold dilution): 10 mM, cytotoxicity flag (confluency mask): cytotoxic (confluency <70% of control), agonist: Imiquimod (TLR7) […]",0.243
same,NF-kB SEAP reporter activity,"RAW-Dual [1]; library stock concentration (final ~1000-fold dilution): 10 mM, cytotoxicity flag (confluency mask): cytotoxic (confluency <70% of control), agonist: MPLA (TLR4) […]",0.288
O=C(NCCCNc1nc(Nc2cccc(CN3CCOCC3)c2)ncc1C1CC1)C1CCC1 (library stock concentration (final ~1000-fold dilution): 10 mM),NF-kB SEAP reporter activity,RAW-Dual [2]; agonist: LPS (TLR4) 0.1 ug/mL,2.49 and 3.77
same,NF-kB SEAP reporter activity,RAW-Dual [2]; [6],0.595 and 0.333
same,NF-kB SEAP reporter activity,RAW-Dual [2]; [7],2.26 and 2.33
same,NF-kB SEAP reporter activity,RAW-Dual [2]; [8],4.25 and 3.71
CN1CCc2cc(Nc3ncc(C4CC4)c(NCCCNC(=O)C4CCC4)n3)ccc2C1 (library stock concentration (final ~1000-fold dilution): 10 mM),NF-kB SEAP reporter activity,RAW-Dual [3]; agonist: LPS (TLR4) 0.1 ug/mL,0.23
same,NF-kB SEAP reporter activity,RAW-Dual [3]; [6],0.207
same,NF-kB SEAP reporter activity,RAW-Dual [3]; [7],0.0969
same,NF-kB SEAP reporter activity,RAW-Dual [3]; [8],0.211
O=C(NCCCNc1nc(Nc2cccc(NC(=O)N3CCCC3)c2)ncc1I)c1cccs1 (library stock concentration (final ~1000-fold dilution): 10 mM),NF-kB SEAP reporter activity,RAW-Dual [3]; agonist: LPS (TLR4) 0.1 ug/mL,0.329 and 0.35
same,NF-kB SEAP reporter activity,RAW-Dual [3]; [6],0.729 and 1.48
same,NF-kB SEAP reporter activity,RAW-Dual [3]; [7],0.0917 and 0.128
same,NF-kB SEAP reporter activity,RAW-Dual [3]; [8],0.252 and 0.376
CC(C)(C)c1[nH]cnc1C=c1[nH]c(=O)c(=Cc2ccccc2)[nH]c1=O,NF-kB SEAP reporter activity,RAW-Dual [1]; [4],2.47
same,NF-kB SEAP reporter activity,RAW-Dual [1]; [5],2.5
O=c1[nH]cnc2ccccc12 (library stock concentration (final ~1000-fold dilution): 10 mM),NF-kB SEAP reporter activity,RAW-Dual [2]; agonist: LPS (TLR4) 0.1 ug/mL,1.14
same,NF-kB SEAP reporter activity,RAW-Dual [2]; [6],0.991
same,NF-kB SEAP reporter activity,RAW-Dual [2]; [7],1.05
same,NF-kB SEAP reporter activity,RAW-Dual [2]; [8],1.08
CC(C)(C)c1[nH]cnc1C=c1[nH]c(=O)c(=Cc2ccccc2)[nH]c1=O (library stock concentration (final ~1000-fold dilution): 10 mM),NF-kB SEAP reporter activity,RAW-Dual [2]; agonist: LPS (TLR4) 0.1 ug/mL,6.1
same,NF-kB SEAP reporter activity,RAW-Dual [2]; [6],3.37
same,NF-kB SEAP reporter activity,RAW-Dual [2]; [7],2.02
same,NF-kB SEAP reporter activity,RAW-Dual [2]; [8],2.3
O=c1[nH]cnc2ccccc12,NF-kB SEAP reporter activity,RAW-Dual [1]; [4],0.847
same,NF-kB SEAP reporter activity,RAW-Dual [1]; [5],0.983
O=C(Nc1ccc(O)c(C(=O)O)c1)c1cccc(NC(=O)c2ccco2)c1,NF-kB SEAP reporter activity,RAW-Dual [1]; [4],0.942
same,NF-kB SEAP reporter activity,RAW-Dual [1]; [5],0.969
O=C(Nc1ccc(O)c(C(=O)O)c1)c1cccc(NC(=O)c2ccco2)c1 (library stock concentration (final ~1000-fold dilution): 10 mM),NF-kB SEAP reporter activity,RAW-Dual [2]; agonist: LPS (TLR4) 0.1 ug/mL,0.971
same,NF-kB SEAP reporter activity,RAW-Dual [2]; [6],0.895
same,NF-kB SEAP reporter activity,RAW-Dual [2]; [7],1.05
same,NF-kB SEAP reporter activity,RAW-Dual [2]; [8],1.06
Cl.Cl.c1cc(-c2nc3ccc(OCCCN4CCCC4)cc3o2)ccc1OCCCN1CCCC1 (library stock concentration (final ~1000-fold dilution): 1 mM),NF-kB SEAP reporter activity,RAW-Dual [2]; agonist: LPS (TLR4) 0.1 ug/mL,0.935
same,NF-kB SEAP reporter activity,RAW-Dual [2]; [6],0.224
same,NF-kB SEAP reporter activity,RAW-Dual [2]; [7],1.11
same,NF-kB SEAP reporter activity,RAW-Dual [2]; [8],1.06
Cl.Cl.c1cc(-c2nc3ccc(OCCCN4CCCC4)cc3o2)ccc1OCCCN1CCCC1,NF-kB SEAP reporter activity,"RAW-Dual [1]; library stock concentration (final ~1000-fold dilution): 1 mM, cytotoxicity flag (confluency mask): not cytotoxic, agonist: Imiquimod (TLR7) […]",1.27
same,NF-kB SEAP reporter activity,"RAW-Dual [1]; library stock concentration (final ~1000-fold dilution): 1 mM, cytotoxicity flag (confluency mask): not cytotoxic, agonist: MPLA (TLR4) […]",1.08
